This is one part of a sample in which hits are shown more often than they occur.
TDP1 cell noCPT – qHTS for Inhibitors of human tyrosyl-DNA phosphodiesterase 1 (TDP1): qHTS in cells in absence of CPT; DT40 Tdp1-/- hTDP1 cells, no CPT, ATP luminescence, 48 h; Potency, µM (doses to about 46.2 µM), most hits filed as inhibitors; hit rate 15% among 420,000; AID 686978, 2013; further: nearly all actives have a fitted effect of over 55% in size
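DT40 Tdp1-/-;hTDP1 cells, no CPT (DMSO vehicle only), 400 cells/well; compounds pin-transferred; ≥48 hr, 37 °C; CellTiter-Glo 30 min RT dark, luminescence read.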
HT1080-NT tox – kills 2HG-producing HT-1080-NT fibrosarcoma cells. HT-1080-NT fibrosarcoma viability, CellTiter-Glo ATP luminescence, 48 h. Potency, µM (top dose mostly 46.1 µM), hits mostly cytotoxic. hit rate 1.6% among 360,000;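 further: NT is the 2HG producing partner of a matched IDH1 knockdown line; nearly all actives have a fitted effect of over 55% in size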
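Toxicity toward the 2HG-producing NT line was scored as %Activity, normalised to DMSO and no-cell wells, from CellTiter-Glo luminescence after 48 hours' treatment.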
TDP1 cell CPT – DT40-hTDP1 cell growth loss with CPT. chicken DT40 Tdp1-/-;hTDP1 cells + 20 nM CPT, ATP luminescence, 48 h. Potency, µM (titrated, usually from 46.2 µM), most hits filed as inhibitors. hit rate 12% among 420,000. AID 686979; further: nearly all actives have a fitted effect of over 55% in size
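Cell growth measured by CellTiter-Glo luminescence after a minimum 48 h, 37 C compound exposure with 20 nM CPT in Tdp1-knockout DT40 cells stably expressing hTDP1, seeded 400/well; qHTS titration format.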
12-LOX inh – inhibitors of human 12S-lipoxygenase ALOX12. purified 12hLO, xylenol orange hydroperoxide absorbance. AID 1671190. hit rate 1.1% among 580,000. P18054. Potency, µM (titrated, usually from 108 µM), most hits filed as inhibitors
Target sequence (P18054 whole entry, looked up): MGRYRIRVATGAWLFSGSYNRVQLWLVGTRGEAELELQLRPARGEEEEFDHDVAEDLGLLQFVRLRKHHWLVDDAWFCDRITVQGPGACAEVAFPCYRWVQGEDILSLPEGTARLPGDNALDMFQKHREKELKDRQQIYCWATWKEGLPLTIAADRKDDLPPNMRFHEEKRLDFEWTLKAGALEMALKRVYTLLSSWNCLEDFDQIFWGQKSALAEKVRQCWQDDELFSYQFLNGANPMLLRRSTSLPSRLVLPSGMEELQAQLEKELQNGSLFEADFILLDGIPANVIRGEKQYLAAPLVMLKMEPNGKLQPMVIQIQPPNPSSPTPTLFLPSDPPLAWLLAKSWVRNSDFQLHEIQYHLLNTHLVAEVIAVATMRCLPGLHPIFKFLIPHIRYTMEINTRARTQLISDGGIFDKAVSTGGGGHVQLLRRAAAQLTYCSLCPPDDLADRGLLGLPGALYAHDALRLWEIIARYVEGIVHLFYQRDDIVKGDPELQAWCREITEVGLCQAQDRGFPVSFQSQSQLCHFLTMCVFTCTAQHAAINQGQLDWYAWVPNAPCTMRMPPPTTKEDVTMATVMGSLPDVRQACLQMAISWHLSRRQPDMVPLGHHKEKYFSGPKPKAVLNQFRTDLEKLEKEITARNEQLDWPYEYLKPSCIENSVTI
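Purified human 12hLO (150 nM final) in 25 mM Hepes, 0.01% Triton X-100, pH 7.0 was preincubated 15 min at room temperature with compound. Then 40 uM arachidonic acid was added, 30 min. Hydroperoxide was read by Fe-XO absorbance ratio 573/405 nm.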
HT1080 IDH1KD tx – kills HT-1080 cells with IDH1 knockdown; HT-1080 IDH1 knockdown viability, ATP luminescence, 48 h; Potency, µM (top dose mostly 46.1 µM), most hits filed as cytotoxic; hit rate 2% among 360,000
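Viability of IDH1-knockdown HT-1080 fibrosarcoma cells was assessed by CellTiter-Glo after 48 h at 37 °C with titrated compound; concentration-effect curves were classified by fit quality and response size.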
IL1B secr inh – inflammasome signaling inhibition, IL-1 beta readout | THP-1 LPS/ATP IL-1B secretion, AlphaLISA, 16 h; active compounds read low | activity change, % at 57.5 µM | hit rate 4.7% among 360,000 | AID 743279; in the data active means activity change below about -50%; inconclusive means mostly about -30% to -49%
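Secreted IL-1B measured by AlphaLISA bead assay after 16 h compound exposure of THP-1 cells; compounds (final up to 57.5 uM) added 1 h before LPS (250 ng/mL) and ATP (1.25 mM) stimulation; lower signal means less secretion.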
Hits are given with their value; 0 = inactive; ? = inconclusive; - = no result shown; [ ] = dose if it differs, or a comment. Unless noted, the call rests on the fitted dose curve; in most records, active means well fitted curve in the direction sought with a large enough effect; inconclusive means small, poorly fitted or top-dose-only effect, or another doubt; inactive means no such curve, though single readings can be large; an effect the other way counts as inactive or inconclusive.

SMILES	TDP1 cell noCPT	HT1080-NT tox	TDP1 cell CPT	12-LOX inh	HT1080 IDH1KD tx	IL1B secr inh
CC(C)c1ccc(N2C(=O)N(Cc3ccccc3Cl)c3ccccc3S2(=O)=O)cc1	18.4µM	-	?	0	-	-
O=C(Nc1ccc(F)cc1F)N[C@H]1C[C@H]2C(=O)NC[C@@H](CCC(=O)N3CCC(O)CC3)N2C1	-	-	-	0	-	-
O=C(NNC(=O)C12CCC(CC1)C2)c1ccncc1	-	-	-	0	-	-
C/C(=N\Nc1nc(C(=O)O)cs1)c1ccccc1	0	0	0	0	0	0
O=C(NC1C[C@H]2CC[C@@H](C1)N2C(=O)CC1CCCCC1)c1ccc(F)cc1 (stereo partly drawn)	-	-	-	0	-	-
CCOC(=O)C1CCCCN1C(=O)c1oc2c(Cl)cc(C)cc2c1C (stereo not drawn)	?	0	?	0	0	0
COc1ccc(CNC(=O)C[C@@H]2[C@H](O)CCC3[C@](C)(CO)[C@H](OC(=O)NC4CCCCC4)CC[C@]32C)cc1 (stereo partly drawn)	-	-	-	0	-	-
Cc1cc(N2CCN(c3ccccc3)CC2)nc2ccccc12	0	0	0	?	0	0
Cc1ccc(NS(=O)(=O)c2cccc(C(=O)NCC(c3ccco3)N3CCCCC3)c2)cc1 (stereo not drawn)	?	0	26µM	-	0	0
CSc1ccc(CNc2ncc(-c3ccccc3)n2C)cc1	18.4µM	-	?	?	-	-
COc1ccccc1OCC(=O)Nc1ccncc1	?	0	0	0	0	0
CCO[C@@H]1c2c(ccc3ccc(=O)oc23)OC(C)(C)[C@@H]1O	0	0	0	0	0	0
O=[N+]([O-])c1ccc(/C=C/c2ccncc2)cc1	13µM	0	?	0	0	?
CCc1ccccc1NC(=O)NCc1ccc2c(c1)CCN2C(=O)c1ccccc1	23.1µM	-	?	0	-	-
COc1ccc(N2CCN(C(=O)c3cc4c(=O)n(Cc5ccco5)ccc4nc3C)CC2)cc1	?	-	?	0	-	-
CCOC(=O)[C@H]1[C@H]2COc3ccccc3[C@@H]2N2C(=O)c3cc(Br)ccc3NC(=O)[C@@]12C	0	0	0	0	0	?
Cc1cc(C(=O)N[C@@H]2CN(Cc3ccccc3)C[C@H]2CO)nn1C	-	-	-	0	-	-
Cc1cccc2c1NC(=O)C2=O	0	0	?	0	0	0
COc1ccc(CCNC(=O)C2CCC(=O)N(CC3CCCCC3)C2)cc1 (stereo not drawn)	0	0	?	0	0	0
COc1ccc(-n2cc(CNCC3CC(=O)N(C4CC4)C3)c(-c3ccccc3Cl)n2)cc1 (stereo not drawn)	23µM	0	16µM	0	0	?
CCN(CC)C(=O)C1=C(C)N(Cc2ccc(C(C)(C)C)cc2)C(=O)C(CC(=O)NC(c2ccccc2)c2ccccc2)C1 (stereo not drawn)	11.6µM	?	13µM	0	?	?
Cc1ccccc1C(=O)Nc1ccc(-c2nc3ccc(C(=O)c4ccccc4)cc3[nH]2)cc1	5.2µM	0	9.2µM	0	?	0
O=[N+]([O-])c1ccc(CSc2ccccn2)cc1	0	0	0	0	0	0
Cc1cc(C)c(S(=O)(=O)N2CC(c3nc(-c4ccncc4)no3)C2)c(C)c1	-	-	-	0	-	-
Cc1ccccc1C1C=C(c2ccccc2)OC(c2ccccc2)=C1C=O (stereo not drawn)	-	-	-	5.6µM	-	-
SMILES	TDP1 cell noCPT	HT1080-NT tox	TDP1 cell CPT	12-LOX inh	HT1080 IDH1KD tx	IL1B secr inh
COc1ccc2nc(NC(=O)C3CCCN(S(=O)(=O)c4cccc5nonc45)C3)sc2c1 (stereo not drawn)	?	0	?	0	0	-53
Cc1cc(F)ccc1C(O)c1ncc(-c2ccccc2)[nH]1 (stereo not drawn)	0	0	0	?	0	0
O=C(Nc1ccc2nc(-c3cccs3)[nH]c2c1)c1ccco1	?	0	?	0	0	0
CN(CC(=O)NCc1ccc(F)cc1)Cc1ccc(Br)cc1	?	0	0	0	0	-72
Cc1ccc(C)c(S(=O)(=O)N2CCCC2CNC(=O)C(=O)NC2CCCCCC2)c1 (stereo not drawn)	23µM	0	?	0	0	0
CC(NC(=S)NCCc1ccccc1)c1ccc(C(C)(C)C)cc1 (stereo not drawn)	-	-	-	39.8µM	-	-
COC(=O)c1c(NC(=O)CCCOc2cccc(C)c2)sc2c1C(C(=O)OC)CC2 (stereo not drawn)	15µM	-	16µM	0	-	-
CCOC(=O)[C@]12CCC=C1N(Cc1ccc(Cl)cc1Cl)C(=O)[C@H](CC(=O)NCc1cccc(C(F)(F)F)c1)C2	?	?	?	0	?	0
Cc1ccc(S(=O)(=O)Oc2ccc(/C=N/NC(=O)c3nn(C)cc3Cl)cc2)cc1	0	0	0	0	0	0
Cc1ccc2c(C)c(C(=O)N3CCN(c4ncccn4)CC3)oc2c1C	16.4µM	0	20.6µM	0	0	0
Nc1c(Cl)ncnc1N/N=C/c1ccccn1	0.0206µM	?	0.0184µM	?	?	-82.9
O=C(N[C@@H]1CN(Cc2ccc(Br)o2)C[C@H]1CO)C1CC1	-	-	-	0	-	-
O=C(c1cccc([N+](=O)[O-])c1)N1CCN(c2ccc(Cl)cc2)CC1	15µM	0	21µM	0	0	0
CCOc1ccc(NC(=O)CSc2oc(-c3cccs3)nc2S(=O)(=O)c2ccc(C)cc2)cc1	3.26µM	-	11.6µM	?	-	-
Cc1[nH][nH]c(=O)c1C(c1c(C)[nH][nH]c1=O)c1cn(Cc2cccc3ccccc23)c2ccccc12	7.3µM	?	8.2µM	0	?	0
CN(Cc1ccccc1F)C(=O)c1ccccc1Sc1ccccc1C#N	?	0	?	0	0	-66
CN(C(=O)c1cc(S(=O)(=O)N2CCc3ccccc32)cn1C)C1CCCCC1	18.4µM	0	20.6µM	0	0	0
N#C/C(=C\c1ccc(OCC(N)=O)cc1)c1ccccc1	0	0	0	0	0	0
CC(O)Cc1nsc(NC(=O)c2ccc(Br)o2)n1 (stereo not drawn)	2.31µM	0	4.11µM	0	0	0
CCc1ccc(NC(=O)Cn2cnc3sc(C)c(S(=O)(=O)N4CCC(C)CC4)c3c2=O)cc1	0	-	0	?	-	-
CCOC(=O)[C@H]1[C@H]2COc3ccccc3[C@@H]2N2C(=O)c3ccc(Cl)cc3NC(=O)[C@@]12C	?	?	?	0	0	-67.5
CCc1ccc(OC(=O)CSc2nnc(-c3ccc(OC)c(OC)c3)o2)cc1	0	-	0	0	-	-
Cc1ccc(OCc2nc(C3CCCCN3C(=O)CCc3ccccc3)no2)cc1 (stereo not drawn)	-	-	-	0	-	-
COCCc1noc([C@@H]2CC(F)(F)CN2C(=O)c2ccccc2F)n1	-	-	-	0	-	-
CC(C)C[C@@]12C(=O)N(c3cccc(Cl)c3)C(=O)N1[C@H](c1ccc(Br)cc1)[C@@H]1C(=O)N(C(C)(C)C)C(=O)[C@@H]12	?	0	?	0	0	0
Cc1ccc(-c2csc(=Nc3ccc(F)cc3)n2Cc2ccc3c(c2)OCO3)cc1C	14.6µM	-	18.4µM	?	-	-
CCCCn1nc(C(=O)Nc2sc3c(c2C#N)CCCC3)c2ccccc2c1=O	-	-	-	0	-	-
Cn1c(NCc2c[nH]c3ccccc23)nc2ccccc21	?	0	?	0	0	-91.9
COc1cc(NS(=O)(=O)c2ccc(NC(=S)NC(=O)c3ccc(F)c(F)c3)cc2)nc(OC)n1	0	0	0	13µM	0	0

Source: PubChem BioAssay
